This note sets out measurements from PubChem BioAssay (Tox21).

Each structure is given as a SMILES string. Where “and” joins values, the source holds several entries; their conditions need not be identical. Identical values can stand only once. Records with an inconclusive call do not appear. Some structures have more than one record in an assay (separate samples or runs), and their calls can disagree. Calls of active or inactive are those of the source. Unless noted, the call rests on the fitted dose curve.

Test [1] in a line: Nuclear factor erythroid 2-related factor 2/antioxidant responsive element (Nrf2/ARE) small molecule agonists: qHTS cell viability counter screen in human keratinocytes (AID 1919968; active means well fitted curve in the direction sought with a large enough effect in the repeat runs; an effect the other way counts as inactive or inconclusive; further: nearly all actives have a fitted effect of over 55% in size). In short, it runs like this:
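Parallel cytotoxicity read: KeratinoSens HaCaT cells, compound treatment 23 h, viability by CellTiter-Fluor fluorescence 1 h post-reagent.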
(In qHTS, concentration-response curves come from the screen itself.)

The nature of test [2]: Nuclear factor erythroid 2-related factor 2/antioxidant responsive element (Nrf2/ARE) small molecule agonists: luciferase reporter gene qHTS assay in human keratinocytes (AID 1919969). Further: nearly all actives have a fitted effect of over 35% in size. Further: potency means the concentration at half of the fitted maximal effect.
The target of test [3] is Gonadotropin-releasing hormone receptor (Homo sapiens) (UniProt P30968). Kind of test: Human gonadotropin-releasing hormone receptor (GnRHR) small molecule agonists, calcium flux assay in GnRHR-HEK293 cells (AID 1920063). Further: nearly all actives have a fitted effect of over 35% in size. In short, it runs like this:
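Calcium flux, agonist mode, human GnRHR stably integrated in HEK293; dye 1 h at 37 C before compound; Ex/Em=480/540 kinetic read, 3 min; 15 concentrations, triplicate.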
In general terms: Calcium flux is commonly read through the fluorescence of an indicator in the cells.

Test [4] concerns the target KiSS-1 receptor (Homo sapiens) (UniProt Q969F8). The test is described as follows: Human kisspeptin (KISS1R) small molecule agonists, calcium flux assay in KISS1R-HEK293 cells (AID 1920064; active means well fitted curve in the direction sought with a large enough effect in the repeat runs; an effect the other way counts as inactive or inconclusive). Summed up: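 Triplicate 15-concentration series were applied to dye-loaded human KISS1R HEK293 cells, and agonist-evoked calcium fluorescence was captured for 3 min.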
The nature of test [5]: G protein-coupled receptor (GPCR) small molecule agonists, calcium flux assay: HEK293 wild type cell line counter screen (AID 1920065). In short, it runs like this:
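Non-specific calcium responders were flagged by adding DMSO-dissolved compounds to dye-loaded cells and reading 480/540 nm fluorescence each second for 3 min; ATP served as positive control.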

The nature of test [6]: p53 small molecule agonists, cell-based qHTS assay with human liver microsomes (AID 1963577). Summed up: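 p53RE-bla cells, 4,000/well, compound added after 5 h, with human liver microsomes 0.5 mg/mL and NADPH 0.5 mg/mL final; 16 h at 37 C, then LiveBLAzer 2 h RT, fluorescence.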
Test [7] in a line: p53 small molecule agonists, cell-based qHTS assay with rat liver microsomes (AID 1963578). In short, it runs like this:
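p53RE-bla cells, 4,000/well, pre-incubated 5 h, then given compounds plus rat liver microsomes (0.5 mg/mL final) and NADPH (0.5 mg/mL final). Incubation 16 h at 37 C; beta-lactamase reporter read by LiveBLAzer fluorescence after 2 h at room temperature.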

A short description of test [8]: p53 small molecule agonists, cell-based qHTS assay with human liver microsomes: qHTS cell viability counter screen (AID 1963579). Further: nearly all actives have a fitted effect of over 45% in size. Further: potency means the concentration at half of the fitted maximal effect. In short, it runs like this:
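p53RE-bla cells, 4,000/well, dosed 5 hours after plating, with human liver microsomes (0.5 mg/mL final) plus NADPH (0.5 mg/mL final), 16 hours at 37 C. Viability read as CellTiter-Glo luminescence after 30 min at room temperature.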

The nature of test [9]: p53 small molecule agonists, cell-based qHTS assay with rat liver microsomes: qHTS cell viability counter screen (AID 1963580). Further: nearly all actives have a fitted effect of over 45% in size. Further: potency means the concentration at half of the fitted maximal effect. In short, it runs like this: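 Cytotoxicity counter screen: intracellular ATP read by CellTiter-Glo luminescence in the p53 reporter wells. HCT-116 p53RE-bla cells were treated for 16 h at 37 C alongside rat liver microsomes and NADPH, each 0.5 mg/mL final.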

A short description of test [10]: p53 small molecule agonists, cell-based qHTS assay: qHTS cell viability counter screen (AID 1963581). Further: nearly all actives have a fitted effect of over 45% in size. In short, it runs like this:
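Multiplexed with the reporter read, a CellTiter-Glo step (30 min, room temperature) gauges ATP-based viability of HCT-116 p53RE-bla cells after 16 h compound incubation at 37 C.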

The nature of test [11]: p53 small molecule agonists, cell-based qHTS assay (AID 1963582; active means well fitted activation curve with a large enough effect in the signal ratio in the repeat runs, not every such curve was filed as active; the % refers to the signal ratio). Summed up: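 Beta-lactamase reporter cells (p53RE-bla) treated with compounds for 16 h at 37 C; FRET substrate, 2 h, room temperature; fluorescence intensity.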
The target in test [12] is 5-hydroxytryptamine receptor 2A (Homo sapiens) (UniProt P28223). Kind of test: 5-hydroxytryptamine receptor 2A (HTR2A) small molecule antagonists, cell-based qHTS assay (AID 1963586). Further: nearly all actives have a fitted effect of over 45% in size. Summed up:
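CHO cells stably expressing human HTR2A were plated for 18 h at 37 C, then loaded with calcium dye for 1 h. Compounds were preincubated 5 min at room temperature before DOI (4 nM solution) was added. Kinetic fluorescence was read for 3 min.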

For test [13] the target is unchanged. Kind of test: 5-hydroxytryptamine receptor 2A (HTR2A) small molecule agonists, cell-based qHTS assay (AID 1963587). Further: nearly all actives have a fitted effect of over 30% in size. Summed up:
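Kinetic calcium-flux fluorescence (2 min, 1 sec intervals) after compound addition in agonist mode. HTR2A-CHO cells were cultured 18 h, then dye-loaded 1 h at 37 C.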

For test [14], the target named is Muscarinic acetylcholine receptor M1 (Homo sapiens) (UniProt P11229). The test is described as follows: Cholinergic receptor muscarinic 1 (CHRM1) small molecule antagonists, cell-based qHTS assay (AID 1963588). Further: nearly all actives have a fitted effect of over 40% in size. Further: potency means the concentration at half of the fitted maximal effect. Summed up: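 Compounds were tested at 15 concentrations in three independent runs. Dye-loaded CHRM1-CHO cells were exposed 5 min at room temperature before stimulation by acetylcholine added at 50nM. Intracellular calcium was read kinetically on FDSS for 3 min.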
Chain of Muscarinic acetylcholine receptor M1 (Homo sapiens) (P11229 whole entry, looked up): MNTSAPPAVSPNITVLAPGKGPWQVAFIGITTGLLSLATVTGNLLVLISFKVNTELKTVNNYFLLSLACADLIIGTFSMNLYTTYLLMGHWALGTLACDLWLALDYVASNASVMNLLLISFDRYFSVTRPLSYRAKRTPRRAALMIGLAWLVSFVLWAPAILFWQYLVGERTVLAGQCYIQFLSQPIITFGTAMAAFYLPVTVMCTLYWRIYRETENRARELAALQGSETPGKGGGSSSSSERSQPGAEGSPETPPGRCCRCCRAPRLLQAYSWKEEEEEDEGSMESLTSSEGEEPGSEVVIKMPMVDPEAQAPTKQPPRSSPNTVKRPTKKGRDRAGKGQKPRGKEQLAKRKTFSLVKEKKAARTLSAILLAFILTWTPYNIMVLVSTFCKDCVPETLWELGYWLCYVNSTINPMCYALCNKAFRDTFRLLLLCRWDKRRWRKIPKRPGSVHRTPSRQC

For test [15] the target is unchanged. The test is described as follows: Cholinergic receptor muscarinic 1 (CHRM1) small molecule agonists, cell-based qHTS assay (AID 1963589). Further: nearly all actives have a fitted effect of over 35% in size. Summed up: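 qHTS, 15-point titration, 3 independent runs: compounds pin-transferred onto dye-loaded CHRM1-CHO cells (human M1), calcium fluorescence followed every second to detect agonism.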
Test [16] in a line: cAMP Responsive Elements (CRE) small molecule agonists, cell-based qHTS assay (AID 1963590). Summed up:
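Quantitative HTS for CRE agonists: HEK 293T CRE-bla cells, overnight plating, 3 h compound incubation at 37 C/5% CO2, then 2 h room-temperature LiveBLAzer B/G FRET substrate loading.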

Test [17] is described as follows: cAMP Responsive Elements (CRE) small molecule antagonists, cell-based qHTS assay (AID 1963591; active means well fitted inhibition curve with a large enough effect in the signal ratio in the repeat runs, not every such curve was filed as active; the % refers to the signal ratio). In short, it runs like this: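 Fluorescence intensity from cleaved LiveBLAzer B/G substrate (2 h, room temperature) quantified CRE-bla activity in HEK 293T cells exposed 3 h to compound with 0.25 uM final NKH477.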
In test [18] the target is Beta-2 adrenergic receptor (Homo sapiens) (UniProt P07550). The test is described as follows: Adrenergic beta2 receptor (ADRB2) small molecule antagonists, cell-based qHTS assay (AID 1963592). Further: series mostly up to about 92 µM; nearly all actives have a fitted effect of over 50% in size. Summed up: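 Assay format: CHO-ADRB2 cells, 18-20hr seeding at 37C/5% CO2, then compound plus 1nM isoproterenol agonist mix for 0.5hr RT. Homogeneous time-resolved fluorescence cAMP detection after 1hr, expressed as 665/615 nm ratio.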
Chain of Beta-2 adrenergic receptor (Homo sapiens) (P07550 whole entry, looked up): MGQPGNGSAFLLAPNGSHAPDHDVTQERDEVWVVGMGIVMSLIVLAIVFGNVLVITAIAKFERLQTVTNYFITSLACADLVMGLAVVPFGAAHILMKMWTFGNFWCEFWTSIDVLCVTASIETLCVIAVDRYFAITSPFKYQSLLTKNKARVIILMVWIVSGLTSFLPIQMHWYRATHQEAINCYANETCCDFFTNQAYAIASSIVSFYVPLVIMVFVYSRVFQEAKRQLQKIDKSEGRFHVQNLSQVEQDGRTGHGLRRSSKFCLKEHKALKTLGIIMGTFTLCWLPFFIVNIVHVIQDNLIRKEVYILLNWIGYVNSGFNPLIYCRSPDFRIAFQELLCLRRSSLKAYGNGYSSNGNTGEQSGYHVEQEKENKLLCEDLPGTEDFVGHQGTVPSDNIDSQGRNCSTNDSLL

In test [19] the target is D(2) dopamine receptor (Homo sapiens) (UniProt P14416). The test is described as follows: Dopamine D2 receptor (DRD2) small molecule agonists, cell-based qHTS assay (AID 1963594). Further: nearly all actives have a fitted effect of over 35% in size. Summed up: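 cAMP accumulation in DRD2-HEK293 cells measured by HTRF after 1 h detection; compounds added 10 min before NKH477 (200nM […]) forskolin-analogue stimulation, 30 min at room temperature, with Ro20-1724 present at 0.1 mM final.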
Chain of D(2) dopamine receptor (Homo sapiens) (P14416 whole entry, looked up): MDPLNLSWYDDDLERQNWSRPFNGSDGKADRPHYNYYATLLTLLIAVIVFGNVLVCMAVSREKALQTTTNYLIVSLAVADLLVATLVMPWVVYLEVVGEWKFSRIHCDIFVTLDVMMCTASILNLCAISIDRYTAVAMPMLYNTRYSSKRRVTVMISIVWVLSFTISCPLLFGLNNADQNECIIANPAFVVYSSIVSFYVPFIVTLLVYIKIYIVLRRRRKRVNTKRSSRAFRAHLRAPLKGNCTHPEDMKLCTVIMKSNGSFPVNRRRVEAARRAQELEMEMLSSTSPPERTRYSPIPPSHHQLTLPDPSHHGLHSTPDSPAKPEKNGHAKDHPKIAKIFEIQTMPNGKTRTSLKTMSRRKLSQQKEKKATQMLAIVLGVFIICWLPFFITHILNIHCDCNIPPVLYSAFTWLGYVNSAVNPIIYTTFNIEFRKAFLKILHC

For test [20] the target is unchanged. The test is described as follows: Dopamine D2 receptor (DRD2) small molecule antagonists, cell-based qHTS assay (AID 1963595; active means well fitted inhibition curve with a large enough effect in the signal ratio in the repeat runs, with a control signal flat; the % refers to the signal ratio). Summed up:
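Antagonism was scored as restored cAMP in HEK293-DRD2 cells. These cells were stimulated with 200 nM NKH477 and 12 nM quinpirole for 30 min at room temperature, in the presence of 0.1 mM Ro20-1724.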

Chain of Gonadotropin-releasing hormone receptor (Homo sapiens) (P30968 whole entry, looked up): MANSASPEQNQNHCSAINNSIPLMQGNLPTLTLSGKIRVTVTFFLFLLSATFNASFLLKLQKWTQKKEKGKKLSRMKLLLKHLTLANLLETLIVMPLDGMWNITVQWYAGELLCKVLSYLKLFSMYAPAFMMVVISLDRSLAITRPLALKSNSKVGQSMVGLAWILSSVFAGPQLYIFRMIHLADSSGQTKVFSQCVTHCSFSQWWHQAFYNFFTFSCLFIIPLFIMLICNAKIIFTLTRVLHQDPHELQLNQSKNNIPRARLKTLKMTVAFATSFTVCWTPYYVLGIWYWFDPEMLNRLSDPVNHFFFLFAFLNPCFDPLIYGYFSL
Chain of 5-hydroxytryptamine receptor 2A (Homo sapiens) (P28223 whole entry, looked up): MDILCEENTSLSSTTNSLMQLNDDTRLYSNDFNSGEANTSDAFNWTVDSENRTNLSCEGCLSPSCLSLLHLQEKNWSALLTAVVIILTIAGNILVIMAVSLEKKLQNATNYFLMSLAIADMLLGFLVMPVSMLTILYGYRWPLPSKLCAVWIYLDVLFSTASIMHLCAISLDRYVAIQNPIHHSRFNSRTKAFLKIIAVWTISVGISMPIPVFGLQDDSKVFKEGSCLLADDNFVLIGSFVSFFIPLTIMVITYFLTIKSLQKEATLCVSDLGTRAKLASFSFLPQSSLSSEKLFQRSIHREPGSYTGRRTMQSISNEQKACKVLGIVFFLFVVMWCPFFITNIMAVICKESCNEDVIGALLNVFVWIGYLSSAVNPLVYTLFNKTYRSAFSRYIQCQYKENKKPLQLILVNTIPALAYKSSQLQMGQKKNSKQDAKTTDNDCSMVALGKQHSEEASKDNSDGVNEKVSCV
Chain of KiSS-1 receptor (Homo sapiens) (Q969F8 whole entry, looked up): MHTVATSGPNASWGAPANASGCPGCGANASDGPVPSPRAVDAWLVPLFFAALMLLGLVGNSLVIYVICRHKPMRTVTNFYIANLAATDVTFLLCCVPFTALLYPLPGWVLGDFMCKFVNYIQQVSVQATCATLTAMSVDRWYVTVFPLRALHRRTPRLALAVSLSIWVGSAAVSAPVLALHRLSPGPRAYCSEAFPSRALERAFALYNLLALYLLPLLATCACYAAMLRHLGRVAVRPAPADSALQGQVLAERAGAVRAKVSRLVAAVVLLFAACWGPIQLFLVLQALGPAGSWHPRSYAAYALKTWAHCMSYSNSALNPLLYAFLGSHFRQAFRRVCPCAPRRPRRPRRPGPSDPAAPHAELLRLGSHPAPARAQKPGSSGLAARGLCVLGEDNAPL

Turning to `O=C(Cl)c1ccccc1[N+](=O)[O-]`, the Potency entry in test [1], in [2], in [3], in [4], in test [5] and in test [6] was “inactive” each time. Moreover, the Potency result in test [7], in test [8], in test [9], in test [10], in test [11] and in test [12] was “inactive” in each case. For the same molecule, the Potency result in test [13], in [14], in [15], in [16], in test [17] and in test [18] was “inactive” each time. The Potency result in test [19] and in [20] was “inactive” in each case.
As for `NCCO`, the Potency result in test [1], in [3], in [4], in [5], in test [6] and in test [7] was “inactive” each time. Moreover, the Potency entry in test [10], in [11], in [12], in [13], in test [15] and in test [16] was “inactive” throughout. For the same molecule, the Potency result in [17], in test [18], in [19] and in [20] was “inactive” throughout. Moreover, the Potency entry in test [2] is “inactive and 27.3 µM (active)”; in [8] it was “inactive and 36.3 µM (active)”; in test [9], “inactive and 32.4 µM (active)”; in test [14], 18.8 µM (active).
As for `O=C(Cl)c1ccc(C(=O)Cl)cc1`, the Potency entry in [1], in test [2], in test [3], in test [4], in test [5] and in test [6] was “inactive” each time. Moreover, the Potency entry in [7], in test [8], in test [9], in [10], in test [11] and in test [12] was “inactive” throughout. Moreover, the Potency result in test [13], in [14], in [15], in [16], in test [17] and in test [18] was “inactive” throughout. The Potency entry in test [19] and in test [20] was “inactive” throughout.
In the case of `CCO[Si](CCCN=C=O)(OCC)OCC`, the Potency entry in [1], in test [2], in test [3], in test [4], in [5] and in test [6] was “inactive” each time. Further, the Potency entry in test [7], in [8], in [9], in [10], in test [11] and in test [12] was “inactive” each time. In addition, the Potency entry in test [13], in test [14], in test [15], in test [16], in test [17] and in [18] was “inactive” each time. Besides, the Potency result in test [19] and in [20] was “inactive” throughout.
In the case of `OCCCC1CCCCC1`, the Potency result in test [1], in test [2], in test [3], in test [4], in [5] and in test [6] was “inactive” each time. For the same molecule, the Potency result in test [7], in test [8], in test [9], in [10], in [11] and in test [12] was “inactive” each time. Further, the Potency entry in [13], in test [14], in test [15], in [16], in [17] and in test [18] was “inactive” throughout. Further, the Potency entry in test [19] and in [20] was “inactive” throughout.
For the molecule `O=C(O)c1cccc(C[C@@H]2COc3ccc(OCc4nc5cc(F)ccc5s4)cc3[C@@H]2O)c1`, the Potency result in [1], in test [2], in test [3], in [4], in test [5] and in test [6] was “inactive” in each case. The Potency entry in [7], in test [8], in test [9], in test [10], in test [11] and in test [12] was “inactive” each time. Further, the Potency entry in test [13], in test [14], in [15], in test [16], in test [17] and in test [18] was “inactive” throughout. Also, the Potency entry in test [19] and in [20] was “inactive” each time.
As for `CC1(C)Oc2ccc(C#N)cc2[C@@H](N2CCCC2=O)[C@@H]1O`, the Potency entry in test [1], in test [2], in test [3], in [4], in test [5] and in test [6] was “inactive” throughout. Besides, the Potency entry in test [7], in test [8], in test [9], in test [10], in test [11] and in [12] was “inactive” each time. The Potency entry in test [13], in test [14], in [15], in [16], in test [17] and in test [18] was “inactive” in each case. Besides, the Potency entry in [19] and in test [20] was “inactive” each time.
